Assay results taken from PubChem BioAssay AID1053205 (Broad Institute, 2014).
Results with a measured potency or affinity are listed apart. Inconclusive results are not listed. The source made the active and inactive calls.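 The calls were made as follows: active = compounds lowering the FRET ratio whose fitted half-maximal concentration is at most twice their top tested dose; inconclusive = flat partial drop between 30 and 70 percent, or bad fit; inactive = the rest.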

Biological target: Voltage-dependent L-type calcium channel subunit alpha-1D (Homo sapiens) (UniProt Q01668)
Sequence (Q01668 whole entry, looked up): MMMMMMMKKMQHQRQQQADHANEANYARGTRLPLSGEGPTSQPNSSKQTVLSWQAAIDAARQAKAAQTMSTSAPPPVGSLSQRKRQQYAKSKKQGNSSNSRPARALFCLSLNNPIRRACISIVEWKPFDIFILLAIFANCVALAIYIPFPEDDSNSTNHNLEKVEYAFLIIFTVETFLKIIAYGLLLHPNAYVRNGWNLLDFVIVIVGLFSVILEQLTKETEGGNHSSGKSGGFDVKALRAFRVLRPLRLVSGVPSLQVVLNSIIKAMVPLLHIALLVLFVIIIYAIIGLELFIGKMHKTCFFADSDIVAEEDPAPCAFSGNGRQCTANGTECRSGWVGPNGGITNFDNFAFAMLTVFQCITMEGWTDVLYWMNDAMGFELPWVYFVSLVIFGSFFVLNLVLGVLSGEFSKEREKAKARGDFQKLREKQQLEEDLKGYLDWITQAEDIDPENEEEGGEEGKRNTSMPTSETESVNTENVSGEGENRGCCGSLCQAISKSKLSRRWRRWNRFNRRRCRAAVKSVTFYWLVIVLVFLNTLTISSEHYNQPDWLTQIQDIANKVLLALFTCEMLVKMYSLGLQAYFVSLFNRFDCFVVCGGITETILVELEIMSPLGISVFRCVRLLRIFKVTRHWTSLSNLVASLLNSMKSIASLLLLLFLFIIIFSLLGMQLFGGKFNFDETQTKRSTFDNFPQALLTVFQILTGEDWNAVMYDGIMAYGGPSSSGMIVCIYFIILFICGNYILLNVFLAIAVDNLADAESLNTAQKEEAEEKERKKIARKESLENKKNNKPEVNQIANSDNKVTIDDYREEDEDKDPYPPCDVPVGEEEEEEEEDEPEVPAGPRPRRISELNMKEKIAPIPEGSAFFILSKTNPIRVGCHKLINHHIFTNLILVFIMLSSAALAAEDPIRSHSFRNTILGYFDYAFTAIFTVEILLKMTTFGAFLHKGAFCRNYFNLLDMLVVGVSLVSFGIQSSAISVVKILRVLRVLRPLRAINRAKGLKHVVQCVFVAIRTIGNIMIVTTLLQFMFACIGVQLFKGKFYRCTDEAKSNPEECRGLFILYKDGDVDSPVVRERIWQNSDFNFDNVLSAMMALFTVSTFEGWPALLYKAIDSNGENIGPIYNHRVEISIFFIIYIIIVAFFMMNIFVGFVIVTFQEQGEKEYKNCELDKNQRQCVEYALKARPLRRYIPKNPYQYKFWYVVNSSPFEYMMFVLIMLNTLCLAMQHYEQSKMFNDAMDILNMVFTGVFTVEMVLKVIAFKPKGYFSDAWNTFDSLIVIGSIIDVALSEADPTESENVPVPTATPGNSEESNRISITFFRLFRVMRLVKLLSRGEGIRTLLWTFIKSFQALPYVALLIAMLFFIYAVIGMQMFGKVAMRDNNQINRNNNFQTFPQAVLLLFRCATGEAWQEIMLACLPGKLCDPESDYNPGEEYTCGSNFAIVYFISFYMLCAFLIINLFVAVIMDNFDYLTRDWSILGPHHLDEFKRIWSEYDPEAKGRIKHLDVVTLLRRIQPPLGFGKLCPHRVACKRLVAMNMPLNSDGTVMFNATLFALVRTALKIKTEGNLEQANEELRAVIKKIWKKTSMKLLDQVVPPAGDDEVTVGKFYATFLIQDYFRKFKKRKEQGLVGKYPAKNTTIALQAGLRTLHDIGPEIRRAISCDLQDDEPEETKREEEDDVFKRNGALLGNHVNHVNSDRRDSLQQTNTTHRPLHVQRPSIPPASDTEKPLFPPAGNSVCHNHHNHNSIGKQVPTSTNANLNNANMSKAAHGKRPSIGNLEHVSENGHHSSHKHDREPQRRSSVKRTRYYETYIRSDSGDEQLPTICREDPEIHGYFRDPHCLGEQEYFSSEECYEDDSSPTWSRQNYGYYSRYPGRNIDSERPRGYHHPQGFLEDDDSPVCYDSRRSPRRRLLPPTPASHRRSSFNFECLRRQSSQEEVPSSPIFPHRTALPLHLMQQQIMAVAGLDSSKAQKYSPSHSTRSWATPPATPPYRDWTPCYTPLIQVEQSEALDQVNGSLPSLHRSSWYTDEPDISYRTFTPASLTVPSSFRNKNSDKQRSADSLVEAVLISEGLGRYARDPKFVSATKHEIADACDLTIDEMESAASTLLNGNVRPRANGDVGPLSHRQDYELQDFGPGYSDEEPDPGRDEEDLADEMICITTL
Experiment: inhibitors of CaV1.3 ICDI-IQ binding, dose response, cell-based, HEK293, YFP-IQ/CFP-ICDI FRET, cherry-picks (AID 1053205);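 also: 0% = median of neutral control wells and -100% = median of positive control wells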
Conditions: HEK293 YFP-IQ/CFP-ICDI FRET ratio, 10 min; series mostly up to 35 µM

outcome, inactive:
O=C(NNc1c2ccccc2nc2ccccc12)c1ccc(O)cc1, CCC(C)NC(=S)N1CCN(Cc2ccc3c(c2)OCO3)CC1 (configuration not stated), CCOCCCNc1c(CC)c(C)c(C#N)c2nc3ccccc3n12, O=C(CCc1c[nH]c2ccccc12)OCC(=O)c1ccccc1, Cc1ccc2c(c1)N(C(=O)CCC(=O)NCCCN1CCOCC1)CC(C)O2 (configuration not stated), O=c1oc2cc(O)ccc2cc1S(=O)(=O)c1ccccc1, CCOC(=O)c1c2ccc(OCC(=O)NN)cc2n2ccccc12, Cc1ccc2nc3c(cc(C(N)=S)c(=N)n3CCCOC(C)C)c(=O)n2c1, O=C(CCCN1C(=O)CSc2ncccc21)N1CCN(Cc2ccccc2)CC1, O=C(Cc1csc(-c2ccccc2)n1)NCc1ccccc1F, Cc1oc(/N=C/c2ccc(F)cc2)c(C#N)c1C, CNC(=O)c1ccc(NC(=O)c2cccc(C(F)(F)F)c2)cc1, Cc1nc2ccc(S(=O)(=O)Nc3ccc(-c4nc5cccnc5s4)cc3)cc2s1, CCN(CC)c1ccc2cc(S(=O)(=O)c3ccc(Cl)cc3)c(=O)oc2c1, COc1cc(C(=O)OCC(C)=O)cc(NC(=O)c2ccco2)c1OC, COc1ccc(CCNC(=O)c2cc(S(=O)(=O)N3CCCCC3)c[nH]2)cc1OC, Cc1ccc(S(=O)(=O)CCC(=O)OCC(=O)Nc2cccc(S(=O)(=O)N3CCCCC3)c2)cc1, COCCNC(=O)c1cc2c(=O)n3cccc(C)c3nc2n(Cc2ccncc2)c1=N, CCCCN(CCCC)CC(O)Cn1c2ccccc2c(=O)c2ccccc21 (configuration not stated), COc1ccc(C2CC(c3ccccc3)=NN2c2ccc(C(N)=O)cc2)cc1 (configuration not stated), N#CC(C#N)=C1C=CC=CN1/C(=C\c1ccccc1)C(=O)c1cccs1, CSc1ccc(Cn2c(C)c(C(=O)NCc3cccc(Cl)c3)sc2=O)cc1, COc1ccc(NC(=O)C2CCC(CNS(=O)(=O)c3cccs3)CC2)cc1 (configuration not stated), CCN(CC)CCN1C2=C(C(=O)CC(C)(C)C2)C(c2cccc(F)c2)C2=C1CC(C)(C)CC2=O, NC(=O)c1c(NC(=O)Cc2ccccc2)sc2c1CCN(Cc1ccccc1)C2, CCOc1ccc(C2C(C#N)=C(N)Oc3cc(O)ccc32)cc1OCC (configuration not stated), COCCCOc1cc(NCc2ccccc2)c2ncn(C(C)C)c2c1, Nc1nc(-c2cc(O)ccc2[N+](=O)[O-])cc(-c2ccccc2)c1[N+](=O)[O-], N#Cc1c2ccc(OCC(N)=O)cc2n2ccccc12, Cc1c(C=O)c2ccccn2c1C(=O)c1cccs1, O=C(NCc1ccc(F)cc1)C1CCCN1C(=O)Nc1cccc(F)c1 (configuration not stated), CCN1C(=O)c2cccc3c(S(=O)(=O)N(C)C)ccc1c23, O=C1CCc2cc(S(=O)(=O)NC(Cc3ccccc3)C(=O)NCCC3=CCCCC3)ccc2N1 (configuration not stated), Clc1ccccc1C1=CC(c2ccco2)n2ncnc2N1 (configuration not stated), COc1ccc(-[n+]2c(C)cc(/C=C3\Sc4ccccc4N3C)cc2C)cc1, COC(=O)C1=CN(Cc2ccc(OC)c(OC)c2)C=C(C(=O)OC)C1c1cccc(F)c1

FRET change, negative = inhibition, inactive:
CCN1/C(=C/c2sc(-c3ccccc3C)c[n+]2C)Sc2ccccc21 148% [at 8 µM]
